ChEMBL document CHEMBL1961873, “Compounds: GSK PKIS; Assays: Nanosyn kinase panel” (2012)

Assays:
[1] = molecular target: Sphingosine kinase 1 (Homo sapiens) (UniProt Q9NYA1); settings: at 1 µM;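 note: mean SPHK1 inhibition value reported from the GSK PKIS kinase panel screen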
[2] = molecular target: T1, Sphingosine kinase 2 (Homo sapiens) (UniProt Q9NRA0); settings: at 0.1 µM
T1 sequence (whole entry): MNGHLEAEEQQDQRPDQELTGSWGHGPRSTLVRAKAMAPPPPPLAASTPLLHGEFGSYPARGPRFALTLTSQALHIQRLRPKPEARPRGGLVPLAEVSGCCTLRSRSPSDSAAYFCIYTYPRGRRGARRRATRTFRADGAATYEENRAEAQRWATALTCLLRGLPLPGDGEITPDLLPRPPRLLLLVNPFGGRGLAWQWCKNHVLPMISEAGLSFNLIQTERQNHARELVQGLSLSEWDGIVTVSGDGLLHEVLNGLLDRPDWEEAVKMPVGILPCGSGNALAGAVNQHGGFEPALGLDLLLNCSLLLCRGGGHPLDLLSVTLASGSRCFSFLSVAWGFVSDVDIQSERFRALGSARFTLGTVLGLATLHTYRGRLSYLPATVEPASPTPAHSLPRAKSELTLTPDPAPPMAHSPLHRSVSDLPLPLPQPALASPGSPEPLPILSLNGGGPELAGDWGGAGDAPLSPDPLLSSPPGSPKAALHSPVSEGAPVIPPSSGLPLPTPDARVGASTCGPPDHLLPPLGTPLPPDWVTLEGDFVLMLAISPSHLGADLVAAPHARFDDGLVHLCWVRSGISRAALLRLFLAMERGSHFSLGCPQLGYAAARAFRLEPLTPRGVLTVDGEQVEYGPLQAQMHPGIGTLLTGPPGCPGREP

[3] = molecular target: T1, Sphingosine kinase 2 (Homo sapiens); settings: at 1 µM
[4] = molecular target: Casein kinase II subunit alpha (Homo sapiens) (UniProt P68400); settings: at 0.1 µM
[5] = molecular target: Casein kinase II subunit alpha (Homo sapiens) (UniProt P68400); settings: at 1 µM
[6] = molecular target: T2, Inhibitor of nuclear factor kappa-B kinase subunit alpha (Homo sapiens) (UniProt O15111); settings: at 0.1 µM
T2 sequence (whole entry): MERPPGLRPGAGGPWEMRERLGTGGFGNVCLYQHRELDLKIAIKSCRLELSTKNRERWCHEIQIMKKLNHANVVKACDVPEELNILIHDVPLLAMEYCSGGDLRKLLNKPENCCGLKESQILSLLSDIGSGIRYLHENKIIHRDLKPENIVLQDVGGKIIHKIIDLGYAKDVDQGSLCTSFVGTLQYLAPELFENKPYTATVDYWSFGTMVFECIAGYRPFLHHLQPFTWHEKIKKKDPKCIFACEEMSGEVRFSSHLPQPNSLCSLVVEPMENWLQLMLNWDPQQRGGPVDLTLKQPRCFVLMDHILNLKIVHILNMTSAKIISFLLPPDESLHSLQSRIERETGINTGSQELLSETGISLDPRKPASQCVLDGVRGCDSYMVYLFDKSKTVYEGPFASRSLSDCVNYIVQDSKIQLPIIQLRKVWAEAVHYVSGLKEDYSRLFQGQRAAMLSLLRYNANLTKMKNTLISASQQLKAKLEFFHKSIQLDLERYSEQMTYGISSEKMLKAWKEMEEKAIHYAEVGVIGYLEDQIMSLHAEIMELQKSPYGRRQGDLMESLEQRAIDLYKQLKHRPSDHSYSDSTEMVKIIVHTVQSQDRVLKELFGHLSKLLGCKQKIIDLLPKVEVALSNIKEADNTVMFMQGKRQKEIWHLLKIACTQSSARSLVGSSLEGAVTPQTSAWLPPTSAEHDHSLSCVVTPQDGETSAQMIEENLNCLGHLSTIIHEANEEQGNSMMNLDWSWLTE

[7] = molecular target: T2, Inhibitor of nuclear factor kappa-B kinase subunit alpha (Homo sapiens); settings: at 1 µM
[8] = molecular target: T3, Inhibitor of nuclear factor kappa-B kinase subunit beta (Homo sapiens) (UniProt O14920); settings: at 0.1 µM
T3 sequence (whole entry): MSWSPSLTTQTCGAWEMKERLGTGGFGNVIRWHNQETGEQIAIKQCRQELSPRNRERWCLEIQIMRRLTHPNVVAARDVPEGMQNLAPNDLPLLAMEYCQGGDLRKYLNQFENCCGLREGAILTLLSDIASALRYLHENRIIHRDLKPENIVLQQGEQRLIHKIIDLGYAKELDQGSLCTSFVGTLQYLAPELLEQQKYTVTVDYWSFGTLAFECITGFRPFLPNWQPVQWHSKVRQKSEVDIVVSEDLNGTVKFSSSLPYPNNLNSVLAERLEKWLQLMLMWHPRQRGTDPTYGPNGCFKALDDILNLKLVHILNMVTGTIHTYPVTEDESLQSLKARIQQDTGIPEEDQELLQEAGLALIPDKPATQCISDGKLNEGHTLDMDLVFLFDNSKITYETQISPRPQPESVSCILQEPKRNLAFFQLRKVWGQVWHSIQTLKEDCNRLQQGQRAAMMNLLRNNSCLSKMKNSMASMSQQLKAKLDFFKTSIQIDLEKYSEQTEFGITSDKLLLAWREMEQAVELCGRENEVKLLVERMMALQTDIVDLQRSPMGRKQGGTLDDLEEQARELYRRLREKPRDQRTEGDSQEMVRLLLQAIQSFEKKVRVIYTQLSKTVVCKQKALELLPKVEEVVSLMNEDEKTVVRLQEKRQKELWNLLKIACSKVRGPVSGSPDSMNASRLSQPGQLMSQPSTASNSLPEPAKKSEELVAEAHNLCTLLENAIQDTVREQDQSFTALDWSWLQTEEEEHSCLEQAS

[9] = molecular target: T3, Inhibitor of nuclear factor kappa-B kinase subunit beta (Homo sapiens); settings: at 1 µM
[10] = molecular target: T4, Inhibitor of nuclear factor kappa-B kinase subunit epsilon (Homo sapiens) (UniProt Q14164); settings: at 0.1 µM
T4 sequence (whole entry): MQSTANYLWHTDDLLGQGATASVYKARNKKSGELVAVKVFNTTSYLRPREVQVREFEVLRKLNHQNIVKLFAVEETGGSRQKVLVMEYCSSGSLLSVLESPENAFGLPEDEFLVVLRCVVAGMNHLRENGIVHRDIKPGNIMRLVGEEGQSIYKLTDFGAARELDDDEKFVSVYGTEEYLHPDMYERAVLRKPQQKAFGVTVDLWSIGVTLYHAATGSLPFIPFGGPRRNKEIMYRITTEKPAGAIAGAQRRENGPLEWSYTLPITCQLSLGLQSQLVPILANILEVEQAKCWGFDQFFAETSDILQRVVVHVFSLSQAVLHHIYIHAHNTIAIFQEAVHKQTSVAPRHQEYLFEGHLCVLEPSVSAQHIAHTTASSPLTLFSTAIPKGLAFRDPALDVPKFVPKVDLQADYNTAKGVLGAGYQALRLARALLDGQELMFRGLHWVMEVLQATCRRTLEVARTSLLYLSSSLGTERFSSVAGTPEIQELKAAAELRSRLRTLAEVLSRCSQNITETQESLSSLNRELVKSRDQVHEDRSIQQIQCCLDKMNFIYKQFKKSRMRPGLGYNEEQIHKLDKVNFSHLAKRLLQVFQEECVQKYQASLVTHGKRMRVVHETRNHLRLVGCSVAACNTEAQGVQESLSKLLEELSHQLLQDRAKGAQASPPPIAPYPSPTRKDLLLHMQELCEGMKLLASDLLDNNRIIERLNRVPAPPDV

[11] = molecular target: T4, Inhibitor of nuclear factor kappa-B kinase subunit epsilon (Homo sapiens); settings: at 1 µM
[12] = molecular target: T5, Serine/threonine-protein kinase Nek1 (Homo sapiens) (UniProt Q96PY6); settings: at 0.1 µM
T5 sequence (whole entry): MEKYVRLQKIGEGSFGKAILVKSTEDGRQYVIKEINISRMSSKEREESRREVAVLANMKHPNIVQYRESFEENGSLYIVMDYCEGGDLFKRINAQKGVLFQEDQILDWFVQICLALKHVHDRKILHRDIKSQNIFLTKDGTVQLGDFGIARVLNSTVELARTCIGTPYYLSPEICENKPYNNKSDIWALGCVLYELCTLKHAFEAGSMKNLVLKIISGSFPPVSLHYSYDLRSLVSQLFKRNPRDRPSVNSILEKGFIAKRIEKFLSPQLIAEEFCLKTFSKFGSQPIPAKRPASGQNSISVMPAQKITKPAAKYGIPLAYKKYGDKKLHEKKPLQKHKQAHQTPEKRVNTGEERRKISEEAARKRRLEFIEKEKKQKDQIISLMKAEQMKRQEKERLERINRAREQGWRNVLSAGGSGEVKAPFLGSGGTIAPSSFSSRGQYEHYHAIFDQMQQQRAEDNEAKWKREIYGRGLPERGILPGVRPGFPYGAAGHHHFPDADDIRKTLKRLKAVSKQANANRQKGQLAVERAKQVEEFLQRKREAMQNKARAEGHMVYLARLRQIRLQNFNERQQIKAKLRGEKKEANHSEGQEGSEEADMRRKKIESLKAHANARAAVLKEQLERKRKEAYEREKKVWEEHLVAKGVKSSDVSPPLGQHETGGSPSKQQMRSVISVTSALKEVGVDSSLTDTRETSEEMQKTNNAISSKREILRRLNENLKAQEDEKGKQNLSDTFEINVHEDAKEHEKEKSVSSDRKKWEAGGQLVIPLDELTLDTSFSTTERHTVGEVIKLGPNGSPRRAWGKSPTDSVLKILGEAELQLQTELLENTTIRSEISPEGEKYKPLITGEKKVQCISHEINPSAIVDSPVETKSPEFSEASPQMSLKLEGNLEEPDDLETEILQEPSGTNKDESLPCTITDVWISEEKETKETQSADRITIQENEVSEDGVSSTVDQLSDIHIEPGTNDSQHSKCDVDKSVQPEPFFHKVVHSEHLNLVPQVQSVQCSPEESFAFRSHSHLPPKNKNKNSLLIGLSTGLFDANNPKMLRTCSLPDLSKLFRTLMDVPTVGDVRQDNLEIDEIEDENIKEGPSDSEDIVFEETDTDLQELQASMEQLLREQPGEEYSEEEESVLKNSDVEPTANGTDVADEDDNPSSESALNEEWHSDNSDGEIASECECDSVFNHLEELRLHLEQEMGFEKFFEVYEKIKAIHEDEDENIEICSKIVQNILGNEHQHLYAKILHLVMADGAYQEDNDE

[13] = molecular target: T5, Serine/threonine-protein kinase Nek1 (Homo sapiens); settings: at 1 µM
[14] = molecular target: T6, Serine/threonine-protein kinase Nek2 (Homo sapiens) (UniProt P51955); settings: at 0.1 µM
T6 sequence (whole entry): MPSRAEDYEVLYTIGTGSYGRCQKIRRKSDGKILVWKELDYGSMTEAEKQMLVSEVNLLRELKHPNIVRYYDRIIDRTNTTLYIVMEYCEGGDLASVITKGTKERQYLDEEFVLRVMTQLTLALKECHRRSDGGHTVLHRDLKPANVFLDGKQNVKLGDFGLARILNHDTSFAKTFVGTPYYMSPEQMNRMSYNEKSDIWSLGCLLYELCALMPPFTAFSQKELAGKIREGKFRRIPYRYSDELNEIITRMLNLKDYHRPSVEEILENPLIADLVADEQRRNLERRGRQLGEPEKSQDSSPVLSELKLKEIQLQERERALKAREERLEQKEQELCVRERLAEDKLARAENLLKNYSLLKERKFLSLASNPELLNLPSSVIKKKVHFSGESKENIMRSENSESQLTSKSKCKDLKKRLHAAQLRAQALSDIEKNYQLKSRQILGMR

[15] = molecular target: T6, Serine/threonine-protein kinase Nek2 (Homo sapiens); settings: at 1 µM
[16] = molecular target: Serine/threonine-protein kinase Nek6 (Homo sapiens) (UniProt Q9HC98); settings: at 0.1 µM
[17] = molecular target: Serine/threonine-protein kinase Nek6 (Homo sapiens) (UniProt Q9HC98); settings: at 1 µM
[18] = molecular target: Serine/threonine-protein kinase Nek7 (Homo sapiens) (UniProt Q8TDX7); settings: at 0.1 µM
[19] = molecular target: Serine/threonine-protein kinase Nek7 (Homo sapiens) (UniProt Q8TDX7); settings: at 1 µM
[20] = molecular target: T7, Serine/threonine-protein kinase Nek9 (Homo sapiens) (UniProt Q8TD19); settings: at 0.1 µM;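 note: reported value is the mean percent inhibition of NEK9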
T7 sequence (whole entry): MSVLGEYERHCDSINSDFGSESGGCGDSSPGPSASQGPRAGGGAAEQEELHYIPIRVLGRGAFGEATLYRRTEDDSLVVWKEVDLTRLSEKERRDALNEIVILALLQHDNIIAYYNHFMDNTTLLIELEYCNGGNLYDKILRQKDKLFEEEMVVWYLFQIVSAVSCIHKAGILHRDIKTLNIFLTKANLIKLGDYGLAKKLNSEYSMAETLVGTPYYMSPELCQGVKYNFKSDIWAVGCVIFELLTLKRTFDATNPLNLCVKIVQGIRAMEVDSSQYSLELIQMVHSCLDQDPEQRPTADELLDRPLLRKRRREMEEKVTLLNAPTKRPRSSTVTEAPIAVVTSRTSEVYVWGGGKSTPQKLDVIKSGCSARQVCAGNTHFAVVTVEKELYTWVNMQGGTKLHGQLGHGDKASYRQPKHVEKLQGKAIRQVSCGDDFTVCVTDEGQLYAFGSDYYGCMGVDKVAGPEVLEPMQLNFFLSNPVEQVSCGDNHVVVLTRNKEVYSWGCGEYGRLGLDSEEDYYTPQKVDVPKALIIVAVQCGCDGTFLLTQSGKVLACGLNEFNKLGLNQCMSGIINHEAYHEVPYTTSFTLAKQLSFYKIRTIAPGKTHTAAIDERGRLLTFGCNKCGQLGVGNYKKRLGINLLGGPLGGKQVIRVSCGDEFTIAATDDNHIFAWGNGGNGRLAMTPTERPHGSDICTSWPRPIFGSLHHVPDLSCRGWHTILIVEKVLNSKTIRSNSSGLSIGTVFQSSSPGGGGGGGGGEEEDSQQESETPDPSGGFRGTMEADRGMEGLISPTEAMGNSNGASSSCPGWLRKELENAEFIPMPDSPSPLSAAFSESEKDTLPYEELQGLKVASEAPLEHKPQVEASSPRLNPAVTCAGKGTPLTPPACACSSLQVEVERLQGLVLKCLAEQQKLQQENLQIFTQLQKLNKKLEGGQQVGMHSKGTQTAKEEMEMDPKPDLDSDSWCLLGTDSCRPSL

Sequence of Serine/threonine-protein kinase Nek6 (Homo sapiens) (Q9HC98 whole entry): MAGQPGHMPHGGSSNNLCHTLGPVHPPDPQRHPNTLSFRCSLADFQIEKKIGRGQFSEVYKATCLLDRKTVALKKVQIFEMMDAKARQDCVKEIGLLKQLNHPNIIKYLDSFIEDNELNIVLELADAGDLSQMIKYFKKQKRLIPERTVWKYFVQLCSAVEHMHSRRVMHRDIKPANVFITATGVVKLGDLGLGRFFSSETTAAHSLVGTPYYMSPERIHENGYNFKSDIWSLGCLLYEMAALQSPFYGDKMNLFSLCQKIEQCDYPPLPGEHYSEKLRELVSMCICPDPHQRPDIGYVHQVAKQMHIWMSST
Sequence of Casein kinase II subunit alpha (Homo sapiens) (P68400 whole entry, looked up): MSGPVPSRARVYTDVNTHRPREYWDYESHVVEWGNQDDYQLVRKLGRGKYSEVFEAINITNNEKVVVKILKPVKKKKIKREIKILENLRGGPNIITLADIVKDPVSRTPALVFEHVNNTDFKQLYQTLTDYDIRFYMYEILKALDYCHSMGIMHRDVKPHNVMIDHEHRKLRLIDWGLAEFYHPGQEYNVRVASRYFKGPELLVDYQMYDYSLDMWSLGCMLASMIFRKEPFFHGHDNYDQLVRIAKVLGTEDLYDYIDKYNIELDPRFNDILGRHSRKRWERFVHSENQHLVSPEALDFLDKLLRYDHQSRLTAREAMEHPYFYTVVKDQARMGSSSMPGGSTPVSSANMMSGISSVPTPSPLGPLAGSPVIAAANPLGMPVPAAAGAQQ
Sequence of Serine/threonine-protein kinase Nek7 (Homo sapiens) (Q8TDX7 whole entry, looked up): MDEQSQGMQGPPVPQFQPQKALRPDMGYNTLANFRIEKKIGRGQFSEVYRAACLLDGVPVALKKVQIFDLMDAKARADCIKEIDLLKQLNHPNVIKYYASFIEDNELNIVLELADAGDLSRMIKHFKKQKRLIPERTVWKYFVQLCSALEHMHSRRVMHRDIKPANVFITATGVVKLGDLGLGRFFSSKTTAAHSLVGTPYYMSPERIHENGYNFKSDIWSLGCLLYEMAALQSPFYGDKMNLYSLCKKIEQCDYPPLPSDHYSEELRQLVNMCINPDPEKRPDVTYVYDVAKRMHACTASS
Sequence of Sphingosine kinase 1 (Homo sapiens) (Q9NYA1 whole entry): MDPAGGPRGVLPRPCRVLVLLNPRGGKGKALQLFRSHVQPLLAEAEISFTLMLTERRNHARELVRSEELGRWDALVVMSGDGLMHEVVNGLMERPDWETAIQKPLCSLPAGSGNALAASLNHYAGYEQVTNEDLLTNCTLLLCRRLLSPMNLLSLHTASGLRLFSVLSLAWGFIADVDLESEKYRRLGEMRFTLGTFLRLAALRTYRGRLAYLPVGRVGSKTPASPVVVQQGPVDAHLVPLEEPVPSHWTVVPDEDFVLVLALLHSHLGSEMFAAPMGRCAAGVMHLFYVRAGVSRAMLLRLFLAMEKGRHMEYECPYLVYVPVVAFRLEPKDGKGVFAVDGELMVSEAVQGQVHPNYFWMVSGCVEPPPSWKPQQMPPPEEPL

Row | Structure (SMILES) | inhibition [1] [%] | inhibition [2] [%] | inhibition [3] [%] | inhibition [4] [%] | inhibition [5] [%] | inhibition [6] [%] | inhibition [7] [%] | inhibition [8] [%] | inhibition [9] [%] | inhibition [10] [%] | inhibition [11] [%] | inhibition [12] [%] | inhibition [13] [%] | inhibition [14] [%] | inhibition [15] [%] | inhibition [16] [%] | inhibition [17] [%] | inhibition [18] [%] | inhibition [19] [%] | inhibition [20] [%]
1 | Cc1nc(-c2ccccc2)n2nc(NCCCN3CCOCC3)ncc12 | -2.26 | -1.13 | -0.14 | 13.3 | 6.84 | -0.66 | 5.55 | 2.75 | 4.98 | 4.87 | 6.26 | 1.82 | 1.68 | 3.14 | 1.97 | -0.18 | 3.25 | 1.2 | 2.34 | 7.69
2 | NS(=O)(=O)c1ccc(N/N=C2\C(=O)Nc3ccc(Cl)cc32)cc1 | -4.27 | 0 | -3.44 | 4.94 | 14 | -0.36 | 10.7 | 4.8 | 5.46 | 7.49 | 8.2 | 2.48 | 3.33 | 4.08 | 4.1 | 4.79 | 4.93 | 2.88 | 3.63 | 7.35
